Six1-Eya2 inh: qHTS Assay for Inhibitors of the Six1/Eya2 Interaction | Homeobox protein SIX1 (Homo sapiens) + Protein phosphatase EYA2 (Homo sapiens), … | AlphaScreen GST-Six1/His-Eya2 binding, biochemical; hits give low values | activity change, % (test concentration not listed) | 0.56% of 360,000 active | AID 651725, 2012; in the data active = activity change below about -65%; inconclusive = mostly about -30% to -63%
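Compounds are tested against tagged Six1 and Eya2 proteins bridged by glutathione donor and nickel acceptor beads; after a one-hour incubation at 37 °C without light, AlphaScreen emission is recorded.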
TDP1 inh: qHTS Assay for Inhibitors of Tyrosyl-DNA Phosphodiesterase (TDP1) | recombinant TDP1, AlphaScreen DNA substrate cleavage | Potency, µM (top dose mostly 130 µM), for the others: at the highest dose activity change, negative = inhibition, usual class: inhibitors | 0.28% of 350,000 active; note: potency is the fitted concentration of half-maximal effect; nearly all actives have a fitted effect of over 40% in size
Target sequence (Q9NUW8 whole entry, looked up): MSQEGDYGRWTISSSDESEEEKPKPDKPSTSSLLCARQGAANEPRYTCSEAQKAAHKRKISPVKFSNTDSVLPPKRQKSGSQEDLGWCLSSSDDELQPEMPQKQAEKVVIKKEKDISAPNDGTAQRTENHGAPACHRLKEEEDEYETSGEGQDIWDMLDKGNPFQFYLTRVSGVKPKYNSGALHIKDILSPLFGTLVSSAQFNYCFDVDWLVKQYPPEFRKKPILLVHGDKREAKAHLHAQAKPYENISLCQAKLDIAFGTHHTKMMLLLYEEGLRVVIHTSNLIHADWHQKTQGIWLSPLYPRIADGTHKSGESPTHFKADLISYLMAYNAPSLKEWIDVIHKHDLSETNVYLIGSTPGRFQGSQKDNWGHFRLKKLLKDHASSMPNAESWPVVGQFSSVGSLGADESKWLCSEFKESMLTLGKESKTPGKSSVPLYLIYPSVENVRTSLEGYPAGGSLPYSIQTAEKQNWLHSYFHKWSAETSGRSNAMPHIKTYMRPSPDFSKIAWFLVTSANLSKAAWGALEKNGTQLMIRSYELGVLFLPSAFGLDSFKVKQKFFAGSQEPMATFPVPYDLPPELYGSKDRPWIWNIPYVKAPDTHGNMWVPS
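Here, a 5' biotin and 3' phosphotyrosine-FITC DNA oligonucleotide reports Tdp1 activity: intact substrate bridges AlphaScreen beads, while cleavage leaves a 3' phosphate and drops signal. All incubations at room temperature.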
IL1B secr inh: qHTS for Inhibitors of Inflammasome Signaling: IL-1-beta AlphaLISA Primary Screen. THP-1 LPS/ATP IL-1B secretion, AlphaLISA, 16 h; hits give low values. activity change, % at 57.5 µM. 4.7% of 360,000 active. AID 743279, 2014; in the data active = activity change below about -50%; inconclusive = mostly about -30% to -49%
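THP-1 cells pretreated 1 hr with compounds (up to 57.5 uM final), then stimulated with LPS (250 ng/mL final) plus ATP (1.25 mM final); secreted IL-1B measured by AlphaLISA after 16 hr, decreased signal indicating inhibition.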
TDP1 cell noCPT: qHTS for Inhibitors of human tyrosyl-DNA phosphodiesterase 1 (TDP1): qHTS in cells in absence of CPT | Potency, µM (titrated, usually from 46.2 µM), for the others: at the top dose activity change, negative = growth inhibition, hits mostly inhibitors | 15% of 420,000 active | DT40 Tdp1-/- hTDP1 cells, no CPT, ATP luminescence, 48 h; note: potency is the fitted concentration of half-maximal effect; nearly all actives have a fitted effect of over 55% in size
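No-CPT arm: Tdp1-/-;hTDP1 DT40 cells (400/well) plus compounds, incubated ≥48 hr at 37 °C. Readout CellTiter-Glo luminescence.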
TDP1 cell CPT: qHTS for Inhibitors of human tyrosyl-DNA phosphodiesterase 1 (TDP1): qHTS in cells in presence of CPT | 12% of 420,000 active | AID 686979, 2013 | chicken DT40 Tdp1-/-;hTDP1 cells + 20 nM CPT, ATP luminescence, 48 h | Potency, µM (titrated, usually from 46.2 µM), inactives show top-dose activity change, negative = growth inhibition, most hits filed as inhibitors; note: potency is the fitted concentration of half-maximal effect; nearly all actives have a fitted effect of over 55% in size
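Chicken DT40 Tdp1-/- cells stably complemented with human TDP1 were seeded at 400 cells/well in medium containing 20 nM camptothecin, exposed to pin-transferred compounds, and grown at 37 °C for at least 48 hr. Viability was read as ATP luminescence.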
CtBP-E1A inh: qHTS Assay for Inhibitors of the CtBP/E1A Interaction; AID 651724, 2012; activity change, % (test concentration not listed); AlphaScreen GST-E1A/His-CtBP binding, 1536-well; hits give low values; 0.49% of 340,000 active; CtBP / adenovirus E1A interaction (AlphaScreen); in the data active = activity change below about -65%; inconclusive = mostly about -30% to -63%
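In 5 uL wells, 23 nL compound meets equimolar GST-E1A and His-CtBP (5X stock 125 nM each) for 2 h, 37 °C. Beads (5X, 50 ug/mL) then 1 h, 37 °C, dark.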
* = called active by the depositor; ? = inconclusive; nt = no result shown; [ ] = another dose, or the depositor's remark. Compounds with a hit are over-represented: about 18% of the library has one in this group of screens. Unless noted, calls come from the whole dose curve; as a rule, active = well fitted curve in the direction sought with a large enough effect; inconclusive = small, poorly fitted or top-dose-only effect, or another doubt; inactive = no such curve, though single readings can be large; an effect the other way counts as inactive or inconclusive. % is set by controls: 0 for no effect and ±100 for the full control effect.

SMILES | Six1-Eya2 inh | TDP1 inh | IL1B secr inh | TDP1 cell noCPT | TDP1 cell CPT | CtBP-E1A inh
O=C(O)c1ccccc1-c1ccccc1C(=O)Nc1ccc(F)cc1 | -19.7 | nt | -12.5 | -11.0% | 10.1% | -11.2
Nc1nonc1-n1nnc(C(=O)N/N=C/c2cc(Br)ccc2O)c1CNc1ccccc1 | 13.1 | 5.3% | 69.0 | 8.2µM* | 8.2µM* | -3.2
Cc1oc(-c2ccccc2NC(=O)c2ccccc2)nc1CNC(=O)C1CC(=O)OC12CCCCC2 (stereo not drawn) | nt | nt | nt | 4.6% | -4.2%[9.04 µM] | nt
Cc1c(N2C(=O)/C(=C/C3CC=CCC3)SC2=S)c(=O)n(-c2ccccc2)n1C (stereo not drawn) | -1.8 | nt | -59.1* | ? | 18.4µM* | -9.1
O=C(c1ccoc1)N1CCN(c2cc(-c3cccc(F)c3)nc3cc(-c4cccc(Cl)c4)nn23)CC1 | 9.4 | nt | 24.8 | 4.61µM* | 7.31µM* | -5.6
CN(CC(=O)Nc1ccccc1Br)C(=O)CCSc1ccc(F)cc1 | 5.7 | 0.6% | 0.6 | 13µM* | ? | -2.6
CC(C)NC(=S)NN=C1c2ccccc2-c2ccccc21 | -8.9 | 5.4% | 1.4 | 7.31µM* | 23.1µM* | -4.7
CCCC(=O)N1CCC1(C)C(=O)Nc1cc(OC)ccc1OC (stereo not drawn) | 5.4 | nt | 32.0 | -3.4% | -25.5% | 7.7
Nc1nnc(-c2ccc(Cl)cc2)s1 | 0.5 | 2.3% | -11.7 | -15.0% | -12.8% | 9.1
CCOc1cccc(OCCn2cnc3ccccc3c2=O)c1 | 0.1 | 0.0% | 16.9 | -1.2% | 15.5% | -2.2
COC(=O)c1ccc(NC(=O)COc2ccc([N+](=O)[O-])cc2)cc1 | 2.1 | 0.6% | 5.2 | -8.5% | 0.2% | 13.1
Cc1ccc(-c2nnc(SCC(=O)NC3CCCc4ccccc43)n2N)cc1 (stereo not drawn) | 0.3 | 5.3% | 4.0 | ? | ? | 0.0
COCCN(C(=O)CSc1nc2ccc(OC)cc2[nH]1)c1c(N)n(Cc2ccccc2)c(=O)[nH]c1=O | 2.4 | -0.5%[0.505 µM] | 10.0 | -2.5% | -11.0% | 11.6
Cc1ccc(NC(=O)C2CC(=O)n3ncnc3N2)cc1 (stereo not drawn) | -0.4 | 4.7% | 36.0 | -0.7% | -1.6% | 7.1
Cc1ccc(Cn2c(C(C)Nc3nc(-c4ccc(Cl)c([N+](=O)[O-])c4)cs3)nc3cc(C(F)(F)F)ccc32)cc1 (stereo not drawn) | -1.8 | nt | -1.1 | ? | ? | -3.6
Cc1cc(OCCCCCNCCO)ccc1Cl | 8.8 | 2.2% | -17.7 | 16.4µM* | 14.6µM* | 3.3
Nc1nc(N)c(N)c(=O)[nH]1 | nt | nt | nt | -82.1% | ? | nt
O=C(CSc1cn(CC(=O)N2CCCCC2)c2ccccc12)NCC1CCCO1 (stereo not drawn) | 0.4 | -1.3% | -20.6 | -12.8% | -4.9% | -2.4
CCn1c(=O)cc(OCC(=O)NCc2ccc(F)cc2Cl)c2ccccc21 | nt | 5.8% | nt | 23.1µM* | ? | nt
COc1ccc(-c2ccc(CN3C(C(C)C)C(=O)N(Cc4cn(Cc5ccco5)nn4)CCS3(=O)=O)cc2)cn1 (stereo not drawn) | -7.7 | nt | -24.6 | 20.6µM* | 18.4µM* | 1.4
COC(=O)c1[nH]c2cc(OC)c(OC)cc2c1NC(=O)c1cccc(OC)c1 | -3.3 | 7.1% | ? | 20.6µM* | ? | -10.7
Cc1ccc(S(=O)(=O)N2CCN(c3nc(-c4ncco4)nc4ccccc34)CC2)cc1 | nt | 2.8% | nt | 11.2µM* | 11.2µM* | nt
Cc1ccc(C)c(CSc2ccc3nnc(-c4ccccn4)n3n2)c1 | ? | 2.5% | -70.2* | ? | ? | ?
O=C1C2=C(Nc3ccccc3SC2c2ccc(Cl)c(Cl)c2)c2ccccc21 (stereo not drawn) | nt | 9.3% | nt | 25.9µM* | 14.6µM* | nt
COc1ccc(/C=N/n2cncn2)cc1CSc1ccccn1 | -0.9 | 1.1% | -16.3 | -1.7% | 4.4% | -6.6
SMILES | Six1-Eya2 inh | TDP1 inh | IL1B secr inh | TDP1 cell noCPT | TDP1 cell CPT | CtBP-E1A inh
CCOC(=O)Cc1csc(NC(=O)c2ccc(Cl)nc2)n1 | -1.9 | 5.2% | 4.0 | 23.1µM* | ? | -6.1
O=C(Nc1ccccc1N1CCCCC1)C1CC(=O)N(c2ccccc2F)C1 (stereo not drawn) | 1.1 | 0.3%[56.1 µM] | 12.8 | 0.9% | -22.1% | -3.1
O=C(CSc1nnnn1C1CCCC1)Nc1ccc(F)cc1 | -0.5 | 0.0% | 21.7 | -7.1% | -15.1% | 2.6
COc1ccc(C(CCN2CCCCC2)c2c(O)cc(OC)cc2OC)cc1 (stereo not drawn) | -6.9 | 9.7% | -23.9 | 18.4µM* | 18.4µM* | -5.2
NC(=S)N/N=C/c1ccc(-n2nncc2-c2ccc(Cl)cc2)cc1 | -25.9 | nt | -70.2* | ? | -8.3% | -10.4
Cc1ccc(CC(C)(O)CC(C)(O)Cc2ccc(C)cc2)cc1 (stereo not drawn) | 15.8 | nt | -3.1 | 18.4µM* | 20.6µM* | -20.3
Cc1ccc2[nH]c(=O)c(CN(Cc3ccco3)C(=O)CN3CCCC(C)C3)cc2c1 (stereo not drawn) | 6.0 | 7.2% | 14.0 | -5.1% | 3.7% | 2.2
COc1ccc(C(CC(=O)NCc2ccco2)c2ccc(F)cc2)cc1 (stereo not drawn) | -12.6 | 5.8% | -3.4 | -3.7% | -25.8% | -3.9
CCN1CCN(CCNC(=O)CCCCCn2c(=O)[nH]c3cc(C(=O)OC)ccc3c2=O)CC1 | 0.0 | 4.3% | 10.7 | -0.9% | 4.8% | -3.7
COc1ccc(OC)c(NC(=O)CCC(=O)N(Cc2ccc(OC)c(OC)c2)c2nccs2)c1 | -7.8 | 2.4% | 24.4 | -28.9% | 0.5% | -8.5
Cc1c(Cl)cccc1NC(=O)CCN1CCOCC1 | -1.3 | nt | 0.5 | -1.6% | -13.7% | 8.3
CCc1ccc(-c2nc(C(N)=O)c3[nH]c(=O)n(-c4ccccc4OC)c3n2)cc1 | 0.5 | -1.3% | 48.4 | 2.59µM* | 2.31µM* | -9.6
O=C(Nc1ccc(Br)cc1)C1CCN(C(=O)c2ccc(F)cc2)CC1 | 0.0 | 2.6% | -73.2* | ? | ? | -19.8
COC(=O)c1ccc(-c2cc(CC3(C(=O)OC)CCN(C(=O)OC(C)(C)C)CC3)on2)cc1 | -8.7 | nt | -12.1 | ? | 23.1µM* | nt
O=C(Nc1cccc(S(=O)(=O)N2CCCCC2)c1)c1ccc(Cl)nc1 | ? | -0.8% | 21.7 | 14.6µM* | 20.6µM* | nt
Cc1ccc(S(=O)(=O)N2CCN(c3nc(-c4cncn4C)nc4ccccc34)CC2)cc1 | nt | 7.9% | nt | ? | 20µM* | nt

Source: PubChem BioAssay (National Center for Advancing Translational Sciences (NCATS))
